Compound activity deposited in PubChem by several laboratories.
TMEM16A act = activates or potentiates the mouse TMEM16A chloride channel | HEK293 TMEM16A/YFP-H148Q/I152L, iodide quench fluorescence; stronger effect = lower value | Q8BHY3 | B-score at 10 µM | 340,000 tested, 0.3% active | AID 623877;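 active = fluorescence-ratio B-score plate-corrected deviation score at least 3 library SD below zero, with starting fluorescence score within 5 deviations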;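 also: channel opened by trigger with iodide after compound preincubation; score built on the fluorescence ratio of max minus min over baseline; more negative score means more quench and so TMEM16A activation or potentiation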
Target sequence (Q8BHY3 whole entry, looked up): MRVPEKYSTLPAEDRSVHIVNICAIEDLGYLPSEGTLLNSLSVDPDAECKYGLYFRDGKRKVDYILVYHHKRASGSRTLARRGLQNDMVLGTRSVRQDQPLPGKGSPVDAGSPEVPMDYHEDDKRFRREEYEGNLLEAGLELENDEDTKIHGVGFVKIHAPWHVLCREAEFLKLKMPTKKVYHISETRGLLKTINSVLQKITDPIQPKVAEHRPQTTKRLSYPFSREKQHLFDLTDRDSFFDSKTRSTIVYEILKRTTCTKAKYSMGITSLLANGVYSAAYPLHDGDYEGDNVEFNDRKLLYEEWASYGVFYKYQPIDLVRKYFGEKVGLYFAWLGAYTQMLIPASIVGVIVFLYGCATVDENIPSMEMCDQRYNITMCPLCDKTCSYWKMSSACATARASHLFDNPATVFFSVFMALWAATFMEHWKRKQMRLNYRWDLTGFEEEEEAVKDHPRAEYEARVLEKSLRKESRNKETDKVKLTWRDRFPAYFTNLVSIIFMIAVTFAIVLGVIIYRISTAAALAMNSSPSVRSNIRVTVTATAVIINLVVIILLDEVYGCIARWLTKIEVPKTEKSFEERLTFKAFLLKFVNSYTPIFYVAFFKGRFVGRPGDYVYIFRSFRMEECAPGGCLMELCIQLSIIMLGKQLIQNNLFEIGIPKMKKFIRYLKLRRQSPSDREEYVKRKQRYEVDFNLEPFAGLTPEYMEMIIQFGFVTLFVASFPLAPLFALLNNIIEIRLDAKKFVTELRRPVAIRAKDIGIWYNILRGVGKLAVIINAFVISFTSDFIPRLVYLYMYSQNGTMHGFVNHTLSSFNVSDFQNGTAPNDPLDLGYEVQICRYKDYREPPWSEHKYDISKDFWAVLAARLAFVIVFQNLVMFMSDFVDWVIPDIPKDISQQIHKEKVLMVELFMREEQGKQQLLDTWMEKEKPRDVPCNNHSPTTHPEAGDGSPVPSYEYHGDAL
CRFBP-R2 agonist = CRF-BP/CRF-R2 complex agonism; 350,000 tested, 0.46% active; activation, % at 13.2 µM; HEK293 CRF-R2/CRF-BP, calcium dye fluorescence (FLIPR); percent of saturating CRF peptide response;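 active = activation of at least 50%, plus an integration ratio under a set limit after plate pattern correction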;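 also: plate controls were neutral control wells without compound for no effect and CRF at EC100 for full effect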
MPTP block = blocks calcium-induced mitochondrial swelling. isolated mouse mitochondria, Ca2+ swelling absorbance, 30 min. inhibition, % at 10 µM. 360,000 tested, 1.4% active. AID 602449;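 active = inhibition of 50% or more, scaled per plate between neutral and stimulator controls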;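 also: 0% = DMSO wells given calcium and 100% = 1 mM EGTA wells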
CRFBP-R2 block = blocks CRF-induced signaling of the CRF-BP/CRF-R2 complex; HEK293 CRF-R2/CRF-BP, CRF-induced calcium fluorescence; inhibition, % at 11.8 µM; 350,000 tested, 0.59% active; AID 588475;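 active = inhibition of the ligand-induced calcium signal above about 50% at the single tested concentration, limit read from the data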
GRIN3A LBD mod = modulators (binders) of human NR3A ligand-binding domain. 340,000 tested, 2.5% active. NR3A LBD differential scanning fluorimetry, Tm shift; 0% = protein alone, 100% = glycine-bound protein. Tm shift relative to glycine control, % at 25 µM. AID 1259313;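 active = melting temperature shift of at least 10% of the positive control shift, at one fixed dose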
TMEM16A inh = mouse TMEM16A channel inhibition, primary screen. 310,000 tested, 1.2% active. Q8BHY3. HEK293 TMEM16A/YFP iodide influx fluorescence, ionomycin. normalized B-score (activity score, 25-100; higher = stronger inhibition) at 10 µM;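 active = ratio plate-corrected score three or more library SD toward inhibition, starting fluorescence score within five deviations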;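 also: score derived from kinetic fluorescence span divided by baseline fluorescence per well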
MPTP counter = membrane potential counter-screen of mitochondrial pore inhibitors | shares compounds with MPTP block | isolated mitochondria, Rhodamine 123 fluorescence | inhibition, % at 10 µM | 5,000 tested, 78% active | AID 624504; in the data active = inhibition above about 22%;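 also: 0% = DMSO vehicle and 100% = positive control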
MPTP abs DR = MPTP inhibition, dose response swelling confirmation | shares compounds with MPTP block | isolated mitochondria swelling, absorbance | IC50, µM | 780 tested, 58% active; in the data active = IC50 below about 20 µM
MPTP counter DR = MPTP inhibitor counter-screen activity, dose response | IC50, µM | isolated mitochondria counterscreen, fluorescence read-out | AID 651564 | shares compounds with MPTP block | 780 tested, 49% active; in the data active = IC50 below about 80 µM
Starred values were filed as active, the others as inactive; i = inactive; x = no result shown. This is a sample that favours compounds with a hit; in the whole collection about 5.1% have one here.

SMILES | TMEM16A act | CRFBP-R2 agonist | MPTP block | CRFBP-R2 block | GRIN3A LBD mod | TMEM16A inh | MPTP counter | others
O=C(NC(NC(=S)Nc1ccc(Cl)cc1)C(Cl)(Cl)Cl)c1ccco1 (stereo unspecified) | i | 5 | 96* | -8 | 13* | i | 84*
CN1CCN(NC(=O)c2cc(-c3ccc(Br)s3)nc3ccccc23)CC1 | i | 2 | 82* | -23 | 0 | i | -17 | MPTP abs DR=15*;MPTP counter DR=>80
O=C(NCc1ccccc1)Nc1nnc([C@@H]2C[C@H](O)[C@@H](CO)O2)s1 | x | x | -1 | x | x | x | x
COc1ccc(C(=O)Nc2ccc3nc(C)sc3c2)cc1S(=O)(=O)N1CCOCC1 | x | 1 | -1 | -22 | x | x | x
COCCNCCCOc1ccc(Cl)cc1Br | i | 2 | -1 | -4 | -1 | i | x
O=C(C1=C(O)C(=O)N(CCc2ccccc2)C1c1ccncc1)c1cc2ccccc2o1 (stereo unspecified) | i | 0 | 0 | 30 | -1 | i | x
Cc1ccccc1NC(=O)c1cc([N+](=O)[O-])ccc1NCCN1C(=O)CCC1=O | i | -1 | -2 | 13 | 0 | i | x
CC(C)[C@H](NC(=O)OC(C)(C)C)c1nnc(SCC(=O)Nc2ccc(Br)cc2)o1 | i | 0 | 82* | -6 | -6 | i | 53*
CC1(C)CC(=O)C(=Cc2cn(-c3ccccc3)nc2-c2ccccc2)C(=O)C1 | i | 3 | 76* | -4 | 0 | i | -3 | MPTP abs DR=i;MPTP counter DR=5.7*
COc1cc(-c2noc(C)c2C(=O)NCCc2ccccc2)cc(OC)c1OC | i | -3 | 0 | -11 | 0 | x | x
Cc1ccnn1-c1ccc(C(=O)NCc2ccccc2CN2CCOCC2)cc1 | i | 0 | -2 | -6 | 2 | x | x
NNC(=S)NCCc1ccccc1 | i | -4 | 0 | 18 | 1 | i | x
Cc1ccc(S(=O)(=O)N(C)C)cc1NC(=S)Nc1cccc2ccccc12 | i | -3 | 2 | -2 | -4 | i | x
O=S(=O)(Nc1cc(S(=O)(=O)N2CCOCC2)ccc1Cl)c1ccccc1 | i | -2 | -1 | -8 | 0 | x | x
N#C/C(=C(/O)c1ccc([N+](=O)[O-])s1)c1nc2ccccc2[nH]1 | i | 20 | 85* | 25 | -1 | i | 81*
O=C(CCNc1ccc(F)c(Cl)c1)c1ccco1 | i | -2 | 2 | 0 | 2 | i | x
CCSc1nsc(NC(=O)Nc2cccc(OC)c2)n1 | i | 32 | 84* | 7 | 16* | i | 85*
N#Cc1cc(C(=O)c2cc(F)ccc2O)cn(-c2nccs2)c1=O | i | 341* | 52* | -416 | -5 | i | 86*
CCc1ccc(/C=C/C(=O)c2ccc(N3CCOCC3)cc2)cc1 | i | -1 | 68* | 0 | 2 | i | 14 | MPTP abs DR=i;MPTP counter DR=19*
CCn1c(C)nc([N+](=O)[O-])c1Sc1ccc(F)cc1 | i | 0 | 77* | -10 | -1 | i | -1 | MPTP abs DR=>100;MPTP counter DR=>80
Cc1ccc(-c2nn(-c3ccccc3)cc2C=C2C(=O)CC(C)(C)CC2=O)cc1 | i | -2 | 2 | -37 | 8 | i | x
CC(=O)Oc1[nH]c(=O)c2cccc3c2c1CCC3 | x | 7 | 1 | -22 | x | x | x
O=C(Nc1ccc(Cl)cc1)N1CCC(c2ccccc2)C1 (stereo unspecified) | i | 0 | 86* | 5 | 3 | i | 91*
Oc1c(Cl)cc(Cl)cc1CNc1ccc(Br)cn1 | i | -1 | 72* | 26 | 8 | i | 83*
O=C(NCCCc1ccccc1)Nc1cccc(Cl)c1 | i | -1 | 70* | 27 | 7 | i | 95*
SMILES | TMEM16A act | CRFBP-R2 agonist | MPTP block | CRFBP-R2 block | GRIN3A LBD mod | TMEM16A inh | MPTP counter | others
CCCCc1cc(=O)oc2cc(OCc3cc(OC)c(OC)c(OC)c3)c(Cl)cc12 | -4.9* | -1 | 88* | 35 | 1 | i | -4 | MPTP abs DR=3*;MPTP counter DR=5*
CCc1cccc(C)c1NC(=O)CSc1nnc(-c2cc3cc(Br)ccc3o2)n1CC | i | 2 | 92* | -9 | -4 | i | 84*
O=C(Nc1ccc2c(c1)OCO2)N1CCCC1 | i | 0 | 82* | 1 | -1 | i | 85*
COc1ccc(NC(=O)c2ccc(S(=O)(=O)N3CC(C)OC(C)C3)cc2)cc1 (stereo unspecified) | i | 2 | 0 | 2 | 0 | x | x
O=C(Nc1ccc(Cl)cc1)Nc1cc(S(=O)(=O)N2CCOCC2)ccc1N1CCCC1 | i | 3 | 71* | -25 | -1 | i | 73*
CCc1ccc(OCC(=O)NC(NC(=S)Nc2ccc(Cl)cc2)C(Cl)(Cl)Cl)cc1 (stereo unspecified) | i | -2 | 98* | 5 | 24* | i | 81*
CCCCCCCCNC(C)C(O)c1ccc(SC(C)C)cc1 (stereo unspecified) | i | 11 | 86* | -9 | 2 | 25* | 11
COc1ccc(S(=O)(=O)N/N=C\c2ccccc2F)cc1 | i | 0 | 0 | -7 | 0 | i | x
Cc1cc(C)c(C)c(S(=O)(=O)N2CCN(c3ncnc4ccccc34)CC2)c1C | i | 1 | 76* | 0 | -2 | x | 104*
COc1cccc(-c2nnc(NC(=O)c3cccs3)s2)c1 | i | 24 | 0 | -11 | -4 | i | x
S=C(NC1CCCCC1)N(CCc1nc2ccccc2[nH]1)C1CCCC1 | i | -1 | 65* | -18 | -6 | i | 79*
CC(C)(C)c1ccc(NC(=O)N2CCN(c3ccc([N+](=O)[O-])cn3)CC2)cc1 | i | -1 | 67* | 3 | -4 | i | 54*
CCC1(C)Cc2c(C#N)c(N)n(-c3ccccc3)c(=S)c2CO1 (stereo unspecified) | i | 0 | 1 | 13 | 0 | i | x
COc1ccc(NC(=O)COC(=O)CCC2CCCC2)c(OC)c1 | i | 0 | -1 | 6 | 1 | x | x
C/C(=N\Nc1cccc([N+](=O)[O-])c1)c1cc(F)ccc1O | i | 3 | 85* | -3 | 10* | i | 65*
COc1ccc(OC)c(N/C(=N/C(=S)Nc2ccccc2)Nc2nc(C)cc(C)n2)c1 | i | 2 | -2 | -12 | 1 | i | x
